Inconclusive results are not listed. A number with no mark means an inactive call. Activity calls are given as the source filed them. Unless noted, calls follow the shape of the dose curve; as a rule, active = well fitted curve in the direction sought with a large enough effect; inconclusive = small, poorly fitted or top-dose-only effect, or another doubt; inactive = no such curve, though single readings can be large; an effect the other way counts as inactive or inconclusive.

Here are results for 30 compounds from PubChem BioAssay (NCATS).

Experiment [1] is described as follows: Primary qHTS for small molecule stabilizers of the endoplasmic reticulum resident proteome: Secreted ER Calcium Modulated Protein (SERCaMP) assay (AID 1508630). Also: potency is read from the fitted curve at half-maximal effect. The method, boiled down:
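The SH-SY5Y reporter protocol was run at 3 concentrations up to 38.3 uM (primary) or 11 concentrations (follow-up): 16 h compound, 100 nM thapsigargin for 4 h, then extracellular luciferase luminescence.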
Background: In qHTS, concentration-response curves come from the screen itself.

Experiment [2] can be described thus: A High-Content qHTS Against Drug Library for the Identification of Small Molecules that Inhibit DYT1 Early Onset Primary Dystonia-Associated Cell Pathology (AID 1645839; calls by dose curve). The method, boiled down: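 Induced EGFP-delE TorsinA cells are imaged after 48 h of compound treatment. Punctate fusion-protein distribution gives the %pathology value, while nuclei counts flag toxicity. Wild-type EGFP-hTOR1A cells define the normal pattern.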

In experiment [3] the target is Cytochrome P450 2D6 (Homo sapiens) (UniProt P10635). Description: Cytochrome P450 family 2 subfamily D member 6 (CYP2D6) small molecule antagonists: luciferase biochemical (cell-free) qHTS assay (AID 1645840; active = well fitted curve in the direction sought with a large enough effect in the repeat runs; an effect the other way counts as inactive or inconclusive; also: nearly all actives have a fitted effect of over 55% in size; also: potency is read from the fitted curve at half-maximal effect). The method, boiled down:
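P450-Glo CYP2D6 system: proluciferin substrate converted by enzyme to luciferin, read by luminescence proportional to activity. Enzyme-substrate mix with compound 10 min at room temperature, then NADPH regeneration 1 h before detection reagent.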

The target in experiment [4] is Cytochrome P450 2C9 (Homo sapiens) (UniProt P11712). The experiment can be described thus: Cytochrome P450 family 2 subfamily C member 9 (CYP2C9) small molecule antagonists: luciferase biochemical (cell-free) qHTS assay (AID 1645842; active = well fitted curve in the direction sought with a large enough effect in the repeat runs; an effect the other way counts as inactive or inconclusive; also: nearly all actives have a fitted effect of over 55% in size; also: potency is read from the fitted curve at half-maximal effect). The method, boiled down: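 P450-Glo CYP2C9 system: proluciferin substrate with enzyme in mix containing 0.4% BSA, 10 min at room temperature, then NADPH regeneration solution added and incubated 1 h at 37C. Detection reagent stopped reaction; luminescence read after 20 min as RLU.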
Cytochrome P450 2C9 (Homo sapiens), sequence (P11712 whole entry, looked up): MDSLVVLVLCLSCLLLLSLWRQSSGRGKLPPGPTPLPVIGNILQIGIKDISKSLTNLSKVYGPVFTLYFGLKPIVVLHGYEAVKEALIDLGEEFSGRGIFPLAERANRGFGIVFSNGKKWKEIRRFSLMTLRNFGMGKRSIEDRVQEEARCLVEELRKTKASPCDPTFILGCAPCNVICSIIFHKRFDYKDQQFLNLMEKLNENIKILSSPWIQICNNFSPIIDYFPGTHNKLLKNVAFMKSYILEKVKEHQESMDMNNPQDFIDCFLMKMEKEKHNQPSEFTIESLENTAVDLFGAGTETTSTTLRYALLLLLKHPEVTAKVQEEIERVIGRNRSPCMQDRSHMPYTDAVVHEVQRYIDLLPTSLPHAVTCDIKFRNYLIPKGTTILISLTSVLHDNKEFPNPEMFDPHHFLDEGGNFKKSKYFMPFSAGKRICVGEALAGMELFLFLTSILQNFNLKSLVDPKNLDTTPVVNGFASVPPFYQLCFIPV

A short description of experiment [5]: Primary qHTS for inhibitors of nuclear receptor binding SET domain protein 2 (NSD2) in an isogenic RCH-ACV NSD2 p.E1099K mutant (9B) (AID 1645876). Also: nearly all actives have a fitted effect of over 70% in size. Also: potency is read from the fitted curve at half-maximal effect.
Experiment [6] is described as follows: Primary qHTS for inhibitors of nuclear receptor binding SET domain protein 2 (NSD2) in an RCH-ACV wild type WT cells (2C) (AID 1645877). Also: nearly all actives have a fitted effect of over 70% in size. Also: potency is read from the fitted curve at half-maximal effect.
The nature of experiment [7]: NCATS anti-infectives library activity on HEK293 viability as a counter-qHTS vs the C. elegans viability qHTS (AID 1745854). Also: % is scaled to controls: 0 for no effect and ±100 for the full control effect. In a few lines: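 Cytotoxicity counter-screen to a worm viability qHTS: CellTiter-Glo luminescence read 10 min after reagent addition. Compounds (final up to 41.7 uM, a 1:5 dilution series) incubated 24 hr at 37C with 1,500 HEK293 cells per well; digitonin control.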

Experiment [8] concerns the target Rap guanine nucleotide exchange factor 3 (Homo sapiens) (UniProt O95398). The experiment can be described thus: Confirmatory qHTS for antagonist of cAMP-regulated guanine nucleotide exchange factor 3 (EPAC1) (AID 1645880).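 Also: plate controls were DMSO only for no effect and full effect of the ATA control for full effect; nearly all actives have a fitted effect of over 55% in size.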 In a few lines: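 Released BODIPY-GDP fluoresces less than Rap1-bound BODIPY-GDP; the signal is followed at 480/540 nm at 5-min intervals over 30 min, after 5 min at room temperature. Reactions contain 100 nM EPAC1, 250 nM RAP1B-BODIPY-GDP and 50 uM GDP; results are normalized to ATA and DMSO.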

Experiment [9] has the same target. The experiment can be described thus: Confirmatory qHTS for agonist of cAMP-regulated guanine nucleotide exchange factor 3 (EPAC1) (AID 1645881).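 Also: EPAC1 catalysed release of BODIPY-GDP from Rap1B seen as fluorescence loss; 100% = effect of cAMP agonist control; nearly all actives have a fitted effect of over 75% in size.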
Experiment [10] has as its target Rap guanine nucleotide exchange factor 4 (Homo sapiens) (UniProt Q8WZA2). Description: Confirmatory qHTS for agonist of cAMP-regulated guanine nucleotide exchange factor 4 (EPAC2) (AID 1645884).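 Also: nucleotide exchange releases bodipy-GDP from Rap1 and this lowers its fluorescence; % is scaled to controls: 0 for no effect and ±100 for the full control effect; nearly all actives have a fitted effect of over 65% in size.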
Experiment [11] has the same target. Description: Confirmatory qHTS for antagonist of cAMP-regulated guanine nucleotide exchange factor 4 (EPAC2) (AID 1645885). Also: nearly all actives have a fitted effect of over 25% in size. Also: potency is read from the fitted curve at half-maximal effect.
The next experiment deals with Papain (Carica papaya) (UniProt P00784). Description: Primary qHTS assay for inhibitors of the protease papain (AID 1645873).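 Also: papain turnover of Z-FR-AMC read as the AMC fluorescence gain over 10 min; % is scaled to controls: 0 for no effect and ±100 for the full control effect.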
Papain (Carica papaya), sequence (P00784 whole entry, looked up): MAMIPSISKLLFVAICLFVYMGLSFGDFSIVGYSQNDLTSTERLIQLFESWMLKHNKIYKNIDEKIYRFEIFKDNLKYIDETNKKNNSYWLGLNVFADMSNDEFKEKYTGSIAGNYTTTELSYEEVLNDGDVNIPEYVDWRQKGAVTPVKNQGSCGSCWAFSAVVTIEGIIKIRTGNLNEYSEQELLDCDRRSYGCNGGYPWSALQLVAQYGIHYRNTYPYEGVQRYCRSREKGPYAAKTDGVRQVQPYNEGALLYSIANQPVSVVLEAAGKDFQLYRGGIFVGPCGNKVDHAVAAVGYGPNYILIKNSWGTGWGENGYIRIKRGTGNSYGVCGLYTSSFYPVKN
A short description of experiment [12]: NCATS anti-infectives library activity on the primary C. elegans qHTS viability assay (AID 1745855; calls by dose curve). To be noted: C. elegans worm area imaging, day 7; at 41.8 µM (top of the series) unless noted. The method, boiled down:
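GFP read-out by 488 nm laser cytometry at day 0, 3 and 7, gated on object perimeter, area and peak intensity, scored viability of PE254-GFP-FLuc worms exposed to compound in S medium with bacterial capsules at 21 °C.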

Cytochrome P450 2D6 (Homo sapiens), sequence (P10635 whole entry, looked up): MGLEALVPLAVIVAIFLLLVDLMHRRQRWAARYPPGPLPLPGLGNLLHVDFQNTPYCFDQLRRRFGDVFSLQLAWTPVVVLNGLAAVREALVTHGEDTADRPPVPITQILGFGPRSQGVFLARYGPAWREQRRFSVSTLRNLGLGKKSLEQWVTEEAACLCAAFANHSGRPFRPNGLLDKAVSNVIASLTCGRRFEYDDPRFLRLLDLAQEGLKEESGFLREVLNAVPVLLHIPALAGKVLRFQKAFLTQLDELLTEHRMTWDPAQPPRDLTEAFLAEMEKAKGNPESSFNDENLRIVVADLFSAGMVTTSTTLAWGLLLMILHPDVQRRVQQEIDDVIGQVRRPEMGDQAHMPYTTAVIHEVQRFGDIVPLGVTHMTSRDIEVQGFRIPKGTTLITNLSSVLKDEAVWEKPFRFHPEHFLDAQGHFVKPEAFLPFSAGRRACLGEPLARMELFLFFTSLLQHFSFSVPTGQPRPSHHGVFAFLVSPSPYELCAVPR
Rap guanine nucleotide exchange factor 3 (Homo sapiens), sequence (O95398 whole entry, looked up): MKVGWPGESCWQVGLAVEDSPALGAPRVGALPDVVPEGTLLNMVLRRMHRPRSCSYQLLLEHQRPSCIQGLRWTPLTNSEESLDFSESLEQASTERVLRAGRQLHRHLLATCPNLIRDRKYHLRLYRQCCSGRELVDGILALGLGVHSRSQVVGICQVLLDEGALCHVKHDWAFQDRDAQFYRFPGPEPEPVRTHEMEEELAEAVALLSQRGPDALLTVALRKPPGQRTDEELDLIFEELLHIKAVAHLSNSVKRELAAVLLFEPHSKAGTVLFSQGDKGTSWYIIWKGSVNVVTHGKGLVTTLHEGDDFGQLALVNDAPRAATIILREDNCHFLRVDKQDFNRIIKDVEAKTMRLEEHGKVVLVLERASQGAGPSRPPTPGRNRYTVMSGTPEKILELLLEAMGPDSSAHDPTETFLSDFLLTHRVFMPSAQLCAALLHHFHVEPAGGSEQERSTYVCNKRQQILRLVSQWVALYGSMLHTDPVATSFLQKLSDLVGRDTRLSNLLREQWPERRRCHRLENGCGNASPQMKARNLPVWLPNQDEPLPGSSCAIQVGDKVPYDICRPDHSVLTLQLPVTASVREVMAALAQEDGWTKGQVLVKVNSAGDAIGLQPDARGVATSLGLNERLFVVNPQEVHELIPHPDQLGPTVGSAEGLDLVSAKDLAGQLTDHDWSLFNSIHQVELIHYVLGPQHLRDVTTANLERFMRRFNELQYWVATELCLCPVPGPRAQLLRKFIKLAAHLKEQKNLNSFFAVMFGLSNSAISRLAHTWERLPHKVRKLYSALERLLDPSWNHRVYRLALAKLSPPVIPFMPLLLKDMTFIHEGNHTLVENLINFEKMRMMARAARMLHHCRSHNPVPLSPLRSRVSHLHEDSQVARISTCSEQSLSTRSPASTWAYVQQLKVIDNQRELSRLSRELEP
Rap guanine nucleotide exchange factor 4 (Homo sapiens), sequence (Q8WZA2 whole entry, looked up): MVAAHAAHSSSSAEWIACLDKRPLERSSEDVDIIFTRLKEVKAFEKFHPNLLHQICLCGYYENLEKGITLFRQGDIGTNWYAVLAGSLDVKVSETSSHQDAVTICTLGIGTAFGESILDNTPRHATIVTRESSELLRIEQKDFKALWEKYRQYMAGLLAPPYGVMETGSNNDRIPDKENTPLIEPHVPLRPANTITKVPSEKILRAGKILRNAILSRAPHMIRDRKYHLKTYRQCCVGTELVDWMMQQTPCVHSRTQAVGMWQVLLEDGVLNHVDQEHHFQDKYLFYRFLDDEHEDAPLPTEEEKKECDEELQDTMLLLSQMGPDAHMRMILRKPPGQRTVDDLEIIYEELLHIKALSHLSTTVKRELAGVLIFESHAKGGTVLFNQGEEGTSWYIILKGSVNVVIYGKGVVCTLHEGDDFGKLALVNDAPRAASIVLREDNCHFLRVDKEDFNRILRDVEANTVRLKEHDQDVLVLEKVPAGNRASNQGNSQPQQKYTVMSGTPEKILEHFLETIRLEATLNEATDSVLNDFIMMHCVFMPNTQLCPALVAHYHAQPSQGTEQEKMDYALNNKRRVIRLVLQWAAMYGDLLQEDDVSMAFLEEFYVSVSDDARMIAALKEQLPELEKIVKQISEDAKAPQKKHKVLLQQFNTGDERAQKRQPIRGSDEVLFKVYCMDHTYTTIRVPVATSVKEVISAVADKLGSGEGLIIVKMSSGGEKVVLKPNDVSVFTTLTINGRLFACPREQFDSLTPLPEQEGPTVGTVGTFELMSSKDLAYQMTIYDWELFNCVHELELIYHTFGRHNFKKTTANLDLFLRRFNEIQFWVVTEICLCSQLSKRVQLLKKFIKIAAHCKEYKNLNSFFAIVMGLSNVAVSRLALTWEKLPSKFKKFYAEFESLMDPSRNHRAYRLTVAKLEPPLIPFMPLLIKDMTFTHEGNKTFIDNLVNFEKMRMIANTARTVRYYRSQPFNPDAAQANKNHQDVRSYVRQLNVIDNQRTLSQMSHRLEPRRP

`Cn1c(=O)c2[nH]c(Br)nc2n(C)c1=O`: the Potency entry in [1], in experiment [2], in experiment [3], in [4], in experiment [5] and in experiment [6] was “inactive” each time.

As for `COc1cc(C(=O)NCc2ccc(OCCN(C)C)cc2)cc(OC)c1OC`, the Potency result in experiment [1], in experiment [2], in experiment [3], in [4], in experiment [5] and in [6] was “inactive” in each case. Moreover, in experiment [7], the compound was classed as inactive.

Turning to `O=C1OC(CN2CCOCC2)CN1/N=C/c1ccc([N+](=O)[O-])o1` (configuration not stated), the Potency result in experiment [1], in experiment [2] and in experiment [4] was “inactive” each time.

Turning to `COc1ccccc1N1CCN(CCCCNC(=O)c2ccc(-c3ccc(C(C)=O)cc3)cc2)CC1`, the Potency entry in experiment [1], in experiment [2], in experiment [4] and in experiment [5] was “inactive” throughout.

Regarding `COC(=O)C(c1ccccc1Cl)N1CCc2sccc2C1` (configuration not stated), the Potency result in experiment [1], in experiment [2], in [5] and in experiment [6] was “inactive” each time. In [3], the Potency is 17.4 µM (active).

Take `CCc1ccc(C(=O)C(C)CN2CCCCC2)cc1` (configuration not stated): the Potency result in experiment [1], in [2] and in experiment [4] was “inactive” each time. Also, the Potency in [3] is 0.871 µM (active); in [6] it was 23.7 µM (active).

For `O=[N+]([O-])c1cccc(S(=O)(=O)NCCNS(=O)(=O)c2cccc([N+](=O)[O-])c2)c1`, the Potency entry in experiment [1], in [2], in experiment [3], in experiment [5] and in experiment [6] was “inactive” in each case.

`CC(=O)O[C@]1(C(C)=O)CC[C@H]2[C@@H]3C=C(C)C4=CC(=O)CC[C@]4(C)[C@H]3CC[C@@]21C`: the Potency entry in experiment [1], in experiment [2], in [3], in experiment [5] and in [6] was “inactive” each time. In [4], the Potency is 12.3 µM (active). Further, the call in experiment [7] was inactive.

Take `COc1ccc(C(=O)c2ccccc2)c(O)c1`: the Potency result in [1], in experiment [2], in experiment [3] and in experiment [8] was “inactive” in each case. Further, the result in experiment [9] and in experiment [10] was inactive. Besides, the Potency in experiment [11] is 31.2 µM (active).

For `COc1cc(C(=O)N2CCCCCCC2)cc(OC)c1OC`, the Potency result in experiment [1], in [2], in experiment [3], in experiment [4], in experiment [5] and in experiment [6] was “inactive” each time.

In the case of `CC(C)(C)NC[C@H](O)COc1nsnc1N1CCOCC1`, the Potency result in experiment [1], in experiment [2], in experiment [4], in experiment [5] and in experiment [6] was “inactive” in each case. Besides, the call with Papain (Carica papaya) was inactive.

On to `O=C(CCCN1CC=C(n2c(=O)[nH]c3ccccc32)CC1)c1ccc(F)cc1`, for which the Potency in [1] was 25.1 µM (active); in experiment [3] it was 0.246 µM (active). In addition, the Potency result in experiment [2], in experiment [4], in experiment [5] and in [6] was “inactive” in each case.

Regarding `C[C@H]1[C@H]2CC[C@H]3[C@@H]4CC=C5C[C@@H](N(C)C)CC[C@]5(C)[C@H]4CC[C@]23CN1C`, the Potency result in [1], in [2], in experiment [3] and in experiment [4] was “inactive” throughout. Further, the activity change, negative = cytotoxicity in experiment [7] was -25.4% [at 8.35 µM].

In the case of `OCc1ccccn1`, the Potency entry in experiment [1], in [2], in experiment [3], in experiment [4], in experiment [5] and in [6] was “inactive” in each case.

On to `NCCNC(=O)c1ccc(Cl)cn1`, for which the Potency result in experiment [1], in experiment [2], in experiment [3], in [4], in experiment [5] and in experiment [6] was “inactive” in each case.

On to `C#C[C@]1(O)CC[C@H]2[C@@H]3CCC4=CC(=O)CC[C@@H]4[C@H]3CC[C@@]21CC`, for which the Potency entry in [1], in [2], in experiment [3], in experiment [5] and in experiment [6] was “inactive” each time. In experiment [4], the Potency is 12.3 µM (active).

On to `NS(=O)(=O)c1cc2c(cc1Cl)NC(CC1CCCC1)NS2(=O)=O` (configuration not stated), for which the Potency result in [1], in experiment [2], in [4], in [5] and in experiment [6] was “inactive” each time.

Regarding `CC(C)[C@@H]1CC[C@@H](C)CC1=O`, the Potency result in experiment [1], in experiment [2], in experiment [3], in [4], in experiment [5] and in [6] was “inactive” throughout.

Regarding `Cl/C(=C\n1cncn1)c1ccc(Cl)cc1Cl`, the Potency result in experiment [1], in experiment [2], in [5], in experiment [8] and in experiment [11] was “inactive” throughout. Moreover, the Potency was 4.9 µM (active) in [3] and 11 µM (active) in experiment [4]. In addition, the call in experiment [9] and in [10] was inactive.

`c1ccc(-c2nc[nH]c2-c2ccccc2)cc1`: the Potency result in experiment [1], in [2] and in [4] was “inactive” in each case.

Turning to `C=C[C@@]1(C)CC(=O)[C@]2(O)[C@@]3(C)[C@@H](O)CCC(C)(C)[C@@H]3[C@H](O)[C@H](OC(C)=O)[C@@]2(C)O1`, the Potency entry in experiment [1], in experiment [2] and in experiment [3] was “inactive” throughout. For the same compound, the Potency in experiment [5] is 0.841 µM (active).

On to `Nc1nc(N)c(-c2ccccc2)s1`, for which the Potency entry in experiment [1], in experiment [2], in experiment [4], in [5] and in [6] was “inactive” each time.

Take `OC[C@H]1O[C@@H](Oc2ccc(O)cc2)[C@H](O)[C@@H](O)[C@@H]1O`: the Potency result in experiment [1], in experiment [2], in experiment [3] and in [4] was “inactive” each time. Also, the result in experiment [7] was inactive. For the same compound, in experiment [12], the outcome was “inactive [at 83.3 µM]”.

With `FC1(F)C(F)(F)C(F)(F)C2(F)C(F)(F)C(F)(F)C(F)(F)C(F)(F)C2(F)C1(F)F` (configuration not stated), the Potency entry in [1], in experiment [2], in [3], in experiment [4], in experiment [5] and in experiment [6] was “inactive” each time.

For `CC(=O)Nc1ncc([N+](=O)[O-])s1`, the Potency result in [1], in experiment [2], in [4] and in [5] was “inactive” throughout.

As for `CCN(CC)CCNC(=O)COc1ccc(OC)cc1`, the Potency result in [1], in [2], in [4], in experiment [5] and in [6] was “inactive” each time. In experiment [3], the Potency was 13.8 µM (active).

For `CCC1Nc2cc(Cl)c(S(N)(=O)=O)cc2S(=O)(=O)N1` (configuration not stated), the Potency result in [1], in experiment [2], in experiment [3], in experiment [4], in experiment [5] and in [6] was “inactive” throughout.

Turning to `O=C(O)CCc1nc2ccccc2[nH]1`, the Potency entry in experiment [1], in experiment [2], in experiment [3], in experiment [4], in experiment [5] and in [6] was “inactive” throughout. The compound was called inactive in experiment [7] and in experiment [12].

`CN(C)CCOC(=O)C(c1ccccc1)C1(O)CCCC1` (configuration not stated): the Potency entry in experiment [1], in [2], in experiment [4], in experiment [5] and in experiment [6] was “inactive” each time.

In the case of `CC(=O)O[C@H]1C[C@@H]2CC[C@@H]3[C@H](CC[C@@]4(C)[C@H]3C[C@H]([N+]3(C)CCCCC3)[C@@H]4OC(C)=O)[C@@]2(C)C[C@@H]1N1CCCCC1`, the Potency result in [1], in experiment [2], in experiment [4] and in experiment [5] was “inactive” each time.
